About 83,000 compounds went through this panel and 20% of them were active in at least one assay; those are over-represented in the sample as a whole.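 In brief: 96-well plates, 48 h treatment, single concentration, percent growth endpoint.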 Calls of active or inactive are those of the source.
Tested on: OVCAR-3 ovarian
Assay: NCI-60 one-dose screen, 48 h (100 = growth as untreated, 0 = no growth, -100 = all killed)
Settings: 10 µM unless noted
Description: Growth inhibition of the OVCAR-3 human tumor cell line is measured as a screen for anti-cancer activity. Cells are grown in 96 well plates and exposed to the test compound for 48 hours. Compounds are tested at a single concentration, which is 10^-5 M for most compounds. The reported endpoint is percent growth (GI% or GIPRCNT), where numbers from 0 - 100% represent growth inhibition, and numbers from -100% - 0 represent cell death. For example, a value of 40 represents 60% growth inhibition. A value of 0 means no net growth occurred over the course of the experiment. A value of -40 indicates 40% of cells at the beginning of the experiment died by the end of the experiment. A value of -100 means all cells are dead at the end of the experiment.
NCI-60 Human Tumor Cell Lines Screen was performed using the standard one-dose NCI protocol, which is described in more detail at https://dtp.cancer.gov/discovery_development/nci-60/default.htm.
Compounds with GIPRCNT values below 10 were considered active. Activity score was based on GIPRCNT using the following formula: […]
Score is 0 for GIPRCNT values of 100 or above, 50 for GIPRCNT values of 0, and 100 for GIPRCNT values of -100.

| Structure (SMILES) | growth |
| --- | --- |
| CCN(CC)CCCNc1nc2ccccc2c2c(=O)c3cc(Cl)ccc3sc12 | 40.5% (inactive) |
| COc1cc(CCC[P+](c2ccccc2)(c2ccccc2)c2ccccc2)c(OC)c2c1OCO2 | 5% (active) |
| COc1ccc(-c2cnc3ccccc3n2)cc1 | 103% (inactive) |
| CCCCCCNC(=O)Oc1ccc(/C(=C(\C)c2ccc(Cl)cc2)c2ccc(OCCN(CC)CC)cc2)cc1 | 67.6% (inactive) |
| O=C(Nc1ccc(Cl)cc1F)c1cc(Cl)ccc1O | 2.51% (active) |
| O=C1NC(=O)C(c2ccccc2)(c2ccccc2)N1Cc1cn(-c2c3ccccc3nc3ccccc23)nn1 | 87% (inactive) |
| COc1ccc(C2=Nn3c(nnc3-c3cc(Cl)cc(Cl)c3Cl)SC2)cc1 | -24.6% (active) |
| O=c1c2cccc(F)c2sc2c(NCCCNCCO)nc3ccccc3c12 | 30.1% (inactive) |
| Cc1ccc(C(C)C)cc1C(=O)C[n+]1ccccc1 | 101% (inactive) |
| COc1ccc(OC)c(/C=C/C(=O)N/N=C/c2ccccc2)c1 | 6.02% (active) |
| CC1Cc2c(ncn3c(-c4ccc(F)cc4)nnc23)N(C)c2ccccc21 (stereo not given) | 6.26% (active) |
| OC(COc1ccccc1Cl)CN1CCN(c2cccc(Cl)c2)CC1 (stereo not given) | 113% (inactive) |
| CNC(=O)c1cc(-n2ccc3cc(NC(=O)c4ccc(N5CCOCC5)c(C(F)(F)F)c4)ccc32)ccn1 | 63.9% (inactive) |
| CCOC(=O)NCCc1ccccc1 | 116% (inactive) |
| Cc1ccc(-c2nc(N3CCN(CC(=O)Nc4ccc(Cl)cc4)CC3)c3ccccc3n2)cc1 | 97.8% (inactive) |
| CS(=O)(=O)Nc1cc(-c2ccc3ncnc(Nc4cccc(Cl)c4F)c3c2)cnc1Cl | 25% (inactive) |
| O=C(Oc1cccc2ccccc12)Oc1cccc2ccccc12 | 79.4% (inactive) |
| Cc1ccc(C(CC(=O)O)c2c(C)[nH][nH]c2=O)cc1 (stereo not given) | 109% (inactive) |
| Cc1ccc2sc3c(NCCCN)nc4ccccc4c3c(=O)c2c1 | 2.61% (active) |
| COc1ccc(/C=C/c2c(C(=O)/C=C/c3ccc(Cl)cc3)c(C)nc3ccccc23)cc1 | -4.96% (active) |

| Structure (SMILES) | growth |
| --- | --- |
| Cc1nc2ccccc2c(/C=C/c2ccc(Cl)cc2)c1C(=O)/C=C/c1ccc(C(F)(F)F)cc1 | -85.8% (active) |
| CCCCCCNC(=O)Oc1ccc(/C(=C(\C)c2ccc(Cl)cc2)c2ccc(OCCN3CCCCC3)cc2)cc1 | 58.4% (inactive) |
| COc1ccc(OC)c(/C=C/C(=O)N/N=C/c2ccc(Cl)cc2)c1 | -43.4% (active) |
| Cc1nn(-c2ccccc2)c(-n2ccnc2)c1/C=N/Nc1nc(-c2ccc(Cl)c(Cl)c2)cs1 | -69.4% (active) |
| O=C(/C=C/c1sc(Cl)nc1Cl)c1ccccc1 | 46% (inactive) |
| COc1ccc(-c2[nH]ncc2-c2cc3c(c(OC)c2)OCC(=O)N3)cc1 | -4.58% (active) |
| CCN1C(=O)N(CC)C2Nn3c(s/c(=C4\C(=O)N(CCC(C)C)c5ccccc54)c3=O)=NC21 (stereo not given) | 75.8% (inactive) |
| O=C(N/N=C/c1c(Cl)cccc1Cl)c1ccc(C(F)(F)F)nc1Nc1cccc(C(F)(F)F)c1 | -58% (active) |
| O=C(Nc1ccc(F)cc1F)c1cc(F)ccc1O | 1.72% (active) |
| COc1ccc(/C=C(/C#N)n2nnc3cccc(F)c32)cc1 | -18.6% (active) |
| COc1ccc(C(=O)C[C@]2(O)C(=O)Nc3c(Cl)ccc(Cl)c32)cc1 | 9.64% (active) |
| O=c1c2cc(C(F)(F)F)ccc2sc2c(NCCCNCCO)nc3ccccc3c12 | -73.8% (active) |
| Cc1ccc(S(=O)(=O)N/N=C/C2(c3ccccc3)CC2)cc1 | 111% (inactive) |
| OC(c1ccccc1)C(NC(Cc1ccccc1)c1ccccc1)c1ccccc1 (stereo not given) | 96.9% (inactive) |
| COC(=O)/C=C1\S/C(=N\Nc2ccc([N+](=O)[O-])cc2[N+](=O)[O-])N(C2CCCCC2)C1=O | 25.2% (inactive) |
| O=C(N/N=C/[C@@H](O)[C@H](O)[C@H](O)CO)c1ccc(NC(=O)c2cccnc2)cc1 | 112% (inactive) |
| O=C(CCN1C(=O)/C(=C/c2ccc(O)cc2)SC1=S)Nc1ccc(Cl)cc1 | 99.4% (inactive) |
| COC(=O)CCC/C=C\C[C@H]1C=CC(=O)/C1=C/C[C@@H](O)CCc1cccc(C(F)(F)F)c1 | -62.5% (active) |
| Cc1cccc(OCC(O)CN2CCN(c3ccc(Cl)cc3)CC2)c1 (stereo not given) | 104% (inactive) |
| NCCOc1ncccc1/C=C1\C2C=CC=CC2C2C=CC(F)=CC12 (stereo not given) | 35% (inactive) |
